The source of these data is PubChem BioAssay (NCATS).

What all share (assay): qHTS profiling for inhibitors of Plasmodium falciparum proliferation (AID 504749); also: nearly all actives have a fitted effect of over 60% in size
Holding throughout (details): P. falciparum in erythrocytes, SYBR Green DNA, 72 h; series mostly up to 28.7 µM
For orientation: qHTS replaces the single test concentration by a dilution series.

One assay relates to CP260. The procedure, abridged:
(§1)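 In a 72 h erythrocytic culture (37 C, humidified, 5% CO2) at 2.5% hematocrit and 0.3% starting parasitemia, compounds were tested; SYBR Green I in detergent lysis buffer stained parasite DNA overnight.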

Another assay relates to CP262. An outline of the steps: as §1
Another assay deals with CP265. The procedure, abridged: as §1
The next assay concerns CP266. An outline of the steps: as §1
For a further assay, the system named is CP268. The procedure, abridged: as §1
A further assay concerns CP269. The procedure, abridged:
as §1

The test system of the next assay is CP286. The procedure, abridged:
as §1

The next assay has as its system CP291. An outline of the steps: as §1
For a further assay, the system named is CP297. An outline of the steps: as §1
The next assay deals with CP305. An outline of the steps:
as §1

The test system of a further assay is CP315. The procedure, abridged: as §1
For the next assay, the system named is CP325. An outline of the steps:
as §1

A further assay has as its system CP329. An outline of the steps:
as §1

For another assay, the system named is CP335. The procedure, abridged:
as §1

For the next assay, the system named is DFO2036. An outline of the steps:
as §1

For a further assay, the system named is DIV14. The procedure, abridged:
as §1

The subject of another assay is DIV17. The procedure, abridged:
as §1

The next assay relates to DIV30. The procedure, abridged:
as §1

The test system of another assay is Dd2. The procedure, abridged:
as §1

The subject of the next assay is ECU. The procedure, abridged:
as §1

Inconclusive results are not listed. Calls of active or inactive are those of the source. Calls follow the shape of the dose curve; as a rule, active = well fitted inhibition curve with a large enough effect; inconclusive = small, poorly fitted or top-dose-only effect; inactive = flat fitted curve, though single readings scatter.
Potency is read from the fitted curve at half-maximal effect.

Consider `CCCCCl`, for which the Potency entry with CP260, in the assay on CP262, with CP265, in the assay with CP266, with CP268 and in the assay with CP269 was “inactive” each time. In addition, the Potency entry in the assay on CP286, with CP291, in the assay with CP297, in the assay with CP305, in the assay with CP315 and with CP325 was “inactive” in each case. Also, the Potency entry in the assay with CP329, with CP335, in the assay with DFO2036, with DIV14, with DIV17 and with DIV30 was “inactive” in each case. The Potency entry in the assay on Dd2 and in the assay with ECU was “inactive” throughout.

Take `ClC(Cl)(Cl)Cl`: the Potency entry in the assay with CP260, in the assay with CP262, in the assay with CP265, in the assay on CP266, in the assay with CP268 and in the assay with CP269 was “inactive” in each case. Further, the Potency result in the assay on CP286, with CP291, with CP297, in the assay on CP305, in the assay with CP315 and with CP325 was “inactive” in each case. Also, the Potency result in the assay with CP329, with CP335, in the assay on DFO2036, in the assay with DIV14, in the assay with DIV17 and with DIV30 was “inactive” each time. Moreover, the Potency result in the assay with Dd2 and in the assay with ECU was “inactive” throughout.

As to `CC1CCC(C(C)C)C(OC(=O)c2ccccc2N)C1` (centres undefined), the Potency entry with CP260, with CP262, in the assay on CP265, in the assay with CP266, in the assay with CP268 and in the assay on CP269 was “inactive” throughout. The Potency result in the assay on CP286, with CP291, in the assay on CP297, in the assay on CP305, with CP315 and in the assay on CP325 was “inactive” each time. Further, the Potency entry with CP329, with CP335, with DFO2036, with DIV17, in the assay on DIV30 and in the assay with ECU was “inactive” each time.

Regarding `CN1C2CCC1CC(OC(c1ccccc1)c1ccc(Cl)cc1)C2` (centres undefined), the Potency was 7.94 µM (active) with CP260; 5.36 µM (active) in the assay with CP262; 8.91 µM (active) in the assay on CP265; 13.5 µM (active) in the assay on CP266; 9.53 µM (active) in the assay with CP268; 9.53 µM (active) with CP269. In addition, the Potency in the assay on CP286 was 5.01 µM (active); in the assay on CP291, 12 µM (active); in the assay on CP297, 8.49 µM (active); in the assay on CP305, 12 µM (active); in the assay on CP325, 9.53 µM (active); in the assay on CP329 it was 13.5 µM (active). The Potency with CP335 was 6.01 µM (active); in the assay on DFO2036, 11.2 µM (active); in the assay on DIV14, 7.57 µM (active); with DIV17 it was 7.57 µM (active); in the assay on DIV30, 7.57 µM (active); in the assay on Dd2, 10 µM (active). Besides, the Potency with ECU is 6.31 µM (active).

As for `O=C(NCNC(=O)NC1C(=O)NC(=O)N1CO)NC1C(=O)NC(=O)N1CO` (centres undefined), the Potency entry with CP260, in the assay on CP262, in the assay on CP265, in the assay on CP266, with CP269 and in the assay on CP286 was “inactive” throughout. For the same molecule, the Potency entry in the assay on CP291, with CP297, with CP305, in the assay with CP315, with CP325 and with CP329 was “inactive” in each case. The Potency entry in the assay on CP335, with DFO2036, in the assay on DIV14, with DIV17, in the assay on DIV30 and in the assay with Dd2 was “inactive” throughout. The Potency result with ECU was “inactive”.

For the molecule `CCC1C(C)=NN=C(c2ccc(OC)c(OC)c2)c2cc(OC)c(OC)cc21` (centres undefined), the Potency result with CP260, with CP262, with CP265, in the assay with CP266, with CP268 and in the assay on CP269 was “inactive” in each case. Besides, the Potency result in the assay with CP291, in the assay on CP305, with CP315, in the assay on CP325, with CP329 and in the assay with CP335 was “inactive” throughout. In addition, the Potency entry with DFO2036, in the assay on DIV30 and with Dd2 was “inactive” throughout.

For the molecule `O=C1CCO1`, the Potency result in the assay on CP260, in the assay on CP262, with CP265, in the assay with CP266, in the assay on CP268 and in the assay with CP269 was “inactive” throughout. Besides, the Potency result in the assay on CP286, with CP291, with CP297, in the assay on CP305, in the assay with CP315 and with CP325 was “inactive” throughout. In addition, the Potency entry in the assay on CP329, in the assay on CP335, with DFO2036, in the assay on DIV14, in the assay on DIV17 and in the assay on DIV30 was “inactive” in each case. Further, the Potency result in the assay on Dd2 and in the assay with ECU was “inactive” in each case.

For `O=[N+]([O-])c1ccccc1`, the Potency result in the assay with CP260, in the assay on CP262, in the assay with CP265, in the assay on CP266, in the assay on CP268 and in the assay on CP269 was “inactive” throughout. The Potency result with CP286, in the assay with CP291, in the assay on CP297, in the assay on CP305, in the assay on CP315 and in the assay on CP325 was “inactive” in each case. Also, the Potency result in the assay on CP329, in the assay with DFO2036, with DIV14, in the assay on DIV17, with DIV30 and in the assay with Dd2 was “inactive” in each case. Besides, the Potency result with ECU was “inactive”.

Take `CC(=O)OO`: the Potency entry in the assay with CP260, in the assay on CP262, with CP265, with CP266, in the assay on CP268 and in the assay with CP269 was “inactive” throughout. Besides, the Potency entry with CP286, in the assay on CP291, with CP297, in the assay with CP305, in the assay with CP315 and in the assay on CP325 was “inactive” each time. Moreover, the Potency entry with CP329, in the assay with CP335, with DFO2036, with DIV14, in the assay on DIV17 and in the assay with DIV30 was “inactive” each time. For the same molecule, the Potency result with Dd2 and in the assay on ECU was “inactive” throughout.

With `O=C(NC(=O)c1c(F)cccc1F)Nc1ccc(Cl)c(Oc2ncc(C(F)(F)F)cc2Cl)c1`, the Potency result in the assay with CP260, in the assay with CP262, with CP265, in the assay on CP266, in the assay with CP268 and with CP269 was “inactive” throughout. Also, the Potency entry with CP286, with CP291, with CP297, in the assay with CP305, with CP315 and in the assay on CP325 was “inactive” in each case. Moreover, the Potency entry with CP329, in the assay on CP335, in the assay with DFO2036, in the assay on DIV14, in the assay with DIV17 and in the assay on DIV30 was “inactive” in each case. Besides, the Potency entry in the assay with Dd2 and with ECU was “inactive” in each case.

As to `C=CCN=C=S`, the Potency result with CP260, in the assay on CP262, in the assay with CP265, in the assay on CP266, in the assay on CP286 and in the assay with CP325 was “inactive” throughout. Moreover, the Potency result with CP335, with DFO2036, in the assay with DIV14, in the assay with Dd2 and with ECU was “inactive” each time.

In the case of `c1csc(C2(N3CCCCC3)CCCCC2)c1`, the Potency result in the assay on CP260, in the assay with CP262, with CP265, in the assay with CP266, with CP268 and with CP269 was “inactive” in each case. The Potency result in the assay on CP286, in the assay on CP291, in the assay with CP297, with CP305, in the assay with CP315 and in the assay with CP325 was “inactive” throughout. The Potency result in the assay on CP329, with CP335, in the assay on DFO2036, in the assay with DIV17, with DIV30 and with ECU was “inactive” each time.
